Screening data (PubChem)
In the library only some 3.8% were active in any assay of this set; here they are far more common.
HSF1 inhib: HSF1 inhibitors in luciferase reporter cells, primary screen, cell-based, NIH3T3, luminescence | NIH3T3-HGL HSE-luciferase, MG132-induced, luminescence 8 h; stronger effect = lower value | activity change, negative = inhibition, % at 7.5 µM (by protocol) | 300,000 compounds, 0.77% hits;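 active = more than half of replicate wells show activity change below -50%, luminescence cut by over half; inconclusive = some wells, but at most half, below -50%; inactive = no replicate well below -50%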;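 also: luciferase reports HSF-1 transcriptional activity via heat shock element; 0% = median of DMSO wells and -100% = zero luminescence signal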
HSF1 activator: HSF-1 activators, primary screen, NIH3T3-HGL cells, MG132 stress, luminescence, single point; NIH3T3-HGL HSF-1 luciferase reporter, 8 h; 100% = twice DMSO control signal; activation, % at 9 µM; 300,000 compounds, 1.7% hits; AID 504408, 2011;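 active = mean replicate activation of at least 50% with a set share of replicates each reaching 50%; inconclusive = only one of those two conditions met; inactive = mean below 50% and too few replicates reaching it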;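 also: 0% = median of the neutral control wells and 100% = twice that signal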
MITF TRPM1 HTS: activators of MITF-driven TRPM1 promoter reporter, primary screen, cell-based, SK-MEL-5, luciferase, single point; SK-MEL-5 TRPM1-promoter luciferase, 24 h; % of positive control, neutral wells = 0; activation, % at 12.5 µM; 300,000 compounds, 0.75% hits; AID 588334, 2011;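 active = mean activation of at least 80% with every replicate also reaching 80%; inconclusive = mean reaches 80% but some replicate falls short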;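 also: 0% = neutral control wells and 100% = parthenolide positive control wells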
Wnt bcat act: Wnt/beta-catenin pathway activators, primary screen, cell-based, plate reader, single point | AID 743398, 2014 | 300,000 compounds, 1.2% hits | Wnt/beta-catenin reporter cell assay, activator | activation, % at 9.35 µM; in the data active = activation above about 30%, passing the limit was not always enough; inconclusive = no clear call, values can overlap the other calls;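 also: 0% = neutral control wells and 100% = positive control wells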
esBAF inh: Bmi1 luciferase reporter increase in mESCs, primary screen, esBAF inhibitor project, mouse ES cells, Bmi1 luciferase knock-in, single point; reporter increase, % at 12.5 µM; 24 h; 100% = twice the neutral-well signal; 350,000 compounds, 2% hits; in the data active = activation above about 40%; inconclusive = no clear call, values can overlap the other calls;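 also: 0% = median of the plate's neutral control wells and 100% = double that signal; a rise in the Bmi1 reporter signal indicates esBAF inhibition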
The depositor's hits bear a star; u = inconclusive; x = no result shown; ! = not active in a repeat.

SMILES	HSF1 inhib	HSF1 activator	MITF TRPM1 HTS	Wnt bcat act	esBAF inh
COc1cccc(C=Nc2ccccc2C(=O)Nc2nccs2)c1OC	0.0	-11.5	x	1.4	-1.1
COc1ccccc1OCCCC(=O)Nc1nccs1	10.7	29.0	59.2	5.8	82.0*
O=C(NP(=O)(N1CCCC1)N1CCCC1)C1=C(N2CCOCC2)/C(=C/c2cccc([N+](=O)[O-])c2)CC1	21.8	21.3	-7.6	-5.8	x
Clc1cccc(OCc2nnc(-c3ccccc3Br)o2)c1	20.9	28.7	55.8	8.8	30.8
COc1ccc(NC(=O)C2C(=O)N(CCO)C3(C)CC2c2ccccc2O3)cc1 (stereo not drawn)	6.1	1.2	2.1	4.5	25.6*!
C[C@@H]1CN([C@H](C)CO)C(=O)Cc2cc(NC(=O)c3ccncc3)ccc2O[C@H]1CN(C)S(C)(=O)=O	x	x	x	x	2.6
C=CCn1c(=O)c(C(=O)Nc2cc(C)ccn2)c(O)c2ccccc21	-2.2	2.5	8.1	1.3	3.0
CC(C)C(OC(=O)C1=Cc2ccccc2OC1)C(=O)NCC1CCCO1 (stereo not drawn)	x	x	8.5	36.1*	-12.7
C[C@H](CO)N1C[C@H](C)[C@H](CN(C)S(=O)(=O)c2cn(C)cn2)Oc2ccc(NS(=O)(=O)c3ccccc3)cc2CC1=O	x	x	x	x	-0.6
C/C(=C\c1ccccc1)C(=O)Nc1nccs1	32.5	u	78.0	52.3*	u
Cc1ccc(S(=O)(=O)N(C)C[C@@H]2Oc3c(NC(=O)c4cnccn4)cccc3C(=O)N([C@@H](C)CO)C[C@@H]2C)cc1	x	x	x	x	-3.3
Cc1cccc(OCc2ccc(C(=O)N3CCOCC3)o2)c1	9.3	17.4	-5.3	0.0	7.1
O=C(Nc1ccc(Br)cn1)c1ccc2nccnc2c1	x	x	19.6	x	x
O=Cc1cn(-c2ccccc2)nc1-c1ccc2c(c1)OCCO2	x	x	72.1	x	49.6*
COc1cccc(NC(=O)N[C@H]2C=C[C@@H](CC(=O)N3CCN(C)CC3)O[C@H]2CO)c1	x	x	x	x	1.7
CCOP(=O)(OCC)C(NC(=O)/C=C/c1ccc(OC)cc1)c1ccccc1 (stereo not drawn)	3.5	1.6	9.0	33.9*	x
Cc1nc2ccc(NC(=O)COc3ccccc3C)cc2s1	-2.3	3.1	22.2	-0.7	-8.2
c1coc(C2Nc3ccccc3C3OCCC23)c1 (stereo not drawn)	3.4	-11.8	x	7.4	16.8
Cc1cc(NCCN2CCOCC2)n2nc(C)c(-c3ccc(Cl)cc3)c2n1	31.4	65.0*	0.2	x	-6.5
C=CCOc1c(CNc2ccc(C(=O)O)cc2)cccc1OC	-14.4	-7.7	-1.2	3.1	x
COc1ccc(-c2nc3ccc(C)cn3c2Cc2ccc(C)cc2)cc1OC	x	x	x	-0.2	-1.7
Cc1cc(Cl)cc2sc(NC(=O)c3ccco3)nc12	19.5	50.0	88.2*	x	16.9
Cc1c(C(=O)Nc2ccncc2)sc2nc(-c3ccccc3)cn12	3.7	6.5	x	3.5	-4.9
COc1cccc(-n2cc3c(=O)n(C)c(=O)n(C)c3c2)c1	33.5	43.9	18.5	x	47.5*
O=C(N/N=C(\c1ccccc1)c1cccnc1)c1cccc(F)c1	100.0	126.9*	-89.2	-6.2	-73.8
SMILES	HSF1 inhib	HSF1 activator	MITF TRPM1 HTS	Wnt bcat act	esBAF inh
Cc1ccc(S(=O)(=O)Nc2ccc3c(c2)C(=O)N([C@H](C)CO)C[C@H](C)[C@H](CN(C)C(=O)CCC(F)(F)F)OCCCC[C@@H](C)O3)cc1	x	x	x	x	-2.7
O=C(c1cc(Br)c[nH]1)N1CCSCC1	-84.4*	-86.3	-3.6	-1.3	4.7
Oc1ccccc1N=Nc1ccccc1O	-4.8	-5.6	-13.1	-0.9	x
COc1ccc(C2CC(c3ccc(F)cc3)=NN2c2ccccc2)cc1OC (stereo not drawn)	15.3	33.9	x	0.7	30.5
COc1cc2c(cc1NCc1ccccn1)oc1ccccc12	21.6	36.7	24.3	24.4	45.5*
Cc1c(C(=O)NCCCN2CCOCC2)sc2nc(-c3ccc(F)cc3)cn12	-11.5	-6.5	23.8	x	16.4
COc1ccc(-c2cc3nc(C)c(C)c(N4CCN(C(=O)c5ccoc5)CC4)n3n2)cc1	x	x	x	-4.6	3.7
COc1ccc(C2C(C#N)=C(N)Nc3nc4ccccc4n32)cc1 (stereo not drawn)	30.8	52.8*	20.2	x	x
COc1ccc(-n2nc(C(=O)NCC(=O)N3CCC(C)CC3)c3ccccc3c2=O)cc1Cl	3.7	16.9	78.8	8.1	47.3*
O=C(O)c1cc2c(ccc3ccccc32)o1	0.2	1.6	-5.6	-2.1	-3.3
O=C(/C=C/c1ccc(OCCCF)cc1)N1CCN(Cc2ccccc2)CC1	8.5	61.3*	12.1	2.5	8.0
CSc1ccc(S(=O)(=O)NCC(=O)OCC(=O)N(C)Cc2ccccc2)cc1[N+](=O)[O-]	-8.2	-2.6	4.5	-0.9	-5.1
CCOC(=O)C(=Cc1cc(=O)c(OC)co1)C(=O)OCC	80.2	94.4*	-97.1	13.2	x
Cc1ccc(S(=O)(=O)Nc2ccc3c(c2)CC(=O)N([C@H](C)CO)C[C@@H](C)[C@H](CN(C)C(=O)Nc2ccc(C(F)(F)F)cc2)O3)cc1	x	x	x	x	0.7
Cc1cc2oc(=O)cc(CN3CCN(Cc4ccccc4)CC3)c2cc1Cl	0.4	24.2	2.9	x	-4.7
CN(c1ccc(C(=O)COC(=O)C2CC2)cc1)S(C)(=O)=O	x	x	83.2*	13.7	3.4
CC(C)(C)C(=O)Nc1ccc(C(=O)COC(=O)C2CC2)cc1	x	x	76.3	0.6	59.8*
O=C(Nc1ccc2c(c1)oc1ccccc12)N1CCOCC1	-38.4	-37.6	55.9	x	59.8*
Cc1ccc(O)c(C(=O)c2cnc3c(c2)CN(C)C(=O)N3)c1	60.9	73.5*	-2.1	x	x
COc1cccc(CNc2ccc([N+](=O)[O-])cc2Cl)c1O	72.2	97.2*	38.8	-1.8	x
COc1ccc(-c2nnc(SCc3ccccc3)n2N)cc1	10.5	23.4	87.5*	22.9	x
Cc1cc(N2CCN(C(=O)c3ccco3)CC2)n2ncc(-c3ccccc3)c2n1	9.7	22.6	x	-0.4	49.8*
O=[N+]([O-])c1ccc2c(c1)nc1n2CCN(C2CCCCC2)C1	22.0	53.5*	u	7.3	x
CO[C@H]1CN(C)C(=O)c2cc(NS(=O)(=O)CC(F)(F)F)ccc2OC[C@@H](C)N(Cc2ccccn2)C[C@@H]1C	x	x	x	x	-3.0
Cc1ccc(C(=O)NCC(=O)NCCCc2ccccc2)s1	-4.7	-4.4	-4.8	-0.9	-0.6
Cc1ccc(-c2cc3nc(C)cc(C)n3n2)cc1	2.9	12.1	16.0	15.5	59.9*
CC(=O)Nc1ccc(NC(=O)c2cc(=O)c3ccccc3o2)cc1	-7.0	-5.2	30.0	3.3	-1.1
COc1ccc(CCNc2cc(C)nc3c(-c4ccccc4)cnn23)cc1OC	1.1	-0.3	8.0	13.6	x
COc1ccc(Nc2nc3ccccc3s2)cc1	x	x	66.2	x	x
